The structures appear in SMILES notation. In all, about 310,000 compounds went through this assay and about 1,000 (0.32%) were called active. A selection follows. Entries with a potency or affinity are not part of this list. Unmarked numbers belong to inactive results. How the calls were made is not given here.

This test is described as follows: Inhibition of PhoP regulon, Salmonella typhi GFP reporter cells, confirmation, 4 h (AID 1850).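 Further: 0% = induced wells with vehicle and 100% = uninduced wells.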 Particulars: Salmonella Typhi PhoP-promoter GFP reporter, fluorescence, at 50 µM, hits give high values.
Turning to `Cc1ccccc1NC(=O)c1ccco1`, the inhibition is -6.44%. `COc1ccc(/C=C2\CCCC3C2=NC(=S)NC3c2ccc(OC)cc2)cc1` (centres undefined): the inhibition is -6.47%. With `COc1ccccc1-c1nc(-c2ccc(Br)cc2)no1`, the inhibition is 19.9%. Turning to `CC1CCCCN1CCNC(=O)c1ccc2c(c1)N(Cc1cccc(Cl)c1)C(=O)c1ccccc1S2=O` (centres undefined), the inhibition is -21.9%. On to `Cc1ccc(CNC(=O)C2CC(c3ccc(C(F)(F)F)cc3)=NO2)o1` (centres undefined), for which the inhibition is -0.47%. Turning to `CCCc1cc(C(=O)OC)c(NC(=O)OCC)s1`, the inhibition was 0.48%. With `COC(=O)CNC(=O)c1ccc(NS(=O)(=O)c2cc([N+](=O)[O-])ccc2Cl)cc1` the figure was -1.71%; with `CN(C)C(=O)c1ccc(-n2cnc3ccccc3c2=O)cc1`, 6.15%. For `Cc1cc(O)c2c(c1)C(=O)c1cc(O)cc(O)c1C2=O`, the inhibition is -20.4%. Take `COc1cc(NC(=O)c2cccs2)c(C(=O)OCC(=O)NC(=O)NCc2ccccc2)cc1OC`: the inhibition was -3.62%. For the compound `O=C(COC(=O)c1ccc([N+](=O)[O-])s1)Nc1ccccc1`, the inhibition is 4.19%. For the compound `NS(=O)(=O)c1ccc(NC(=O)COC(=O)c2ccc([N+](=O)[O-])s2)cc1`, the inhibition is 9%. With `S=c1[nH]nc(COc2ccc(Cl)cc2)n1-c1ccc(Cl)cc1` the figure was 2.37%; with `Cc1ccccc1N=Nc1ccc(O)c2ncccc12`, -0.137%; with `Cc1ccc(N=Nc2ccc(O)c3ncccc23)cc1`, -8.35%. With `CCOc1ccc(N(CC(=O)NC2CCCCC2)C(=O)CCC(=O)Nc2cc(C)ccn2)cc1`, the inhibition is 2.46%. With `COc1ccc(C(CCNCc2ccc(N(C)C)cc2)c2ccccc2)cc1` (centres undefined) the figure was 6.13%; with `COc1ccc(C(CCN)c2ccc3c(c2)OCO3)cc1` (centres undefined), -14.2%; with `Cc1ccccc1OCCN1C(=O)c2ccccc2C1=O`, -6.01%. For `CCCNC(=O)COC(=O)c1ccc(S(=O)(=O)N2CCCCCC2)cc1`, the inhibition was -7.39%. Turning to `C=CCNC(=S)N1CCN(c2ncc3c(=O)c(C(=O)O)cn(CC)c3n2)CC1`, the inhibition was -7.57%.

As for `CCn1cc(C(=O)O)c(=O)c2cnc(N3CCN(C(=S)Nc4ccccc4)CC3)nc21`, the inhibition was 7.15%. Consider `CCCCCCCCC(=O)N1CCN(c2cc3c(cc2F)c(=O)c(C(=O)O)cn3CC)CC1`, for which the inhibition was -9.35%. As for `CCCCCCCC(=O)N1CCN(c2cc3c(cc2F)c(=O)c(C(=O)O)cn3CC)CC1`, the inhibition was 9.58%.

Turning to `CCCCCCCCCC(=O)N1CCN(c2cc3c(cc2F)c(=O)c(C(=O)O)cn3CC)CC1`, the inhibition is -9.96%. In the case of `CCCCCCC(=O)N1CCN(c2cc3c(cc2F)c(=O)c(C(=O)O)cn3CC)CC1`, the inhibition is -12.4%.

Regarding `Cn1ccnc1SCC(=O)NC1CCCC1`, the inhibition was -6.69%. For `Cc1cccc2cc(CN(C(=O)c3cccc([N+](=O)[O-])c3)C(C)C)c(=O)[nH]c12`, the inhibition is -4.34%. With `COc1ccc(NC(=O)c2nc3nc(C)cc(C(F)F)n3n2)cc1OC`, the inhibition was -3.09%.

For `CC(C)(C)c1ccc(CS(=O)(=O)CC2(O)CCN(C(=O)c3cccc(C(F)(F)F)c3)CC2)cc1`, the inhibition was -0.12%. As for `CS(=O)(=O)c1ccc(Cl)c(NC(=O)COC(=O)Cc2c[nH]c3ccccc23)c1`, the inhibition is -1.58%. For the compound `Cc1cc(N(CCO)CCO)ccc1N=Nc1cc(F)ccc1F`, the inhibition was 22.3%. As to `CCCOc1cccc(C(=O)Nc2cccc3ncccc23)c1`, the inhibition is -5.81%.

Consider `CCOc1ccc(S(=O)(=O)N2CCN(C(=O)c3sccc3C)CC2)cc1`, for which the inhibition is -3.32%.

In the case of `CCCCCCn1cc(C(=O)O)c(=O)c2cc(F)c(N3CCN(C)CC3)cc21`, the inhibition was -6.43%. For `CCOC(=O)c1cn(CC)c2cc(N3CCCCC3)c(F)cc2c1=O`, the inhibition is -24.8%.

Turning to `CCCCCCn1cc(C(=O)O)c(=O)c2cc(F)c(N3CCN(C(=O)OCC)CC3)cc21`, the inhibition is -8.26%. Regarding `CCCCNc1nnc(SCC(=O)N2CCN(S(=O)(=O)c3ccc4ccccc4c3)CC2)s1`, the inhibition was -3.79%. As to `CC(=O)Nc1cccc(C(=O)OC(C)C(=O)NC2CCCc3ccccc32)c1` (centres undefined), the inhibition is -2.01%. Consider `CCNc1cc(N2CCOCC2)nc(SC)n1`, for which the inhibition is 7.57%. In the case of `Cc1cccc(-c2cc(=O)c(C(=O)O)cn2-c2ccc(F)cc2F)c1`, the inhibition was -13.4%. In the case of `COc1c(F)c(F)cc2c(=O)c(C(=O)O)cn(C3CC3)c12`, the inhibition was 1.27%. For the compound `O=C(O)c1cn(C2CCCCC2)c2ccccc2c1=O`, the inhibition is 2.42%.

As to `COC(=O)C(c1cc(OC)c(O)c(OC)c1)(N1CCNC(C)C1)C(F)(F)F` (centres undefined), the inhibition was -16.6%. Regarding `CCOC(=O)c1cn(C2CC2)c2c(F)c(NCCCN(C)C)c(F)cc2c1=O`, the inhibition was 4.81%.

As to `CCOC(=O)c1cn(C2CC2)c2c(F)c(F)c(F)cc2c1=O`, the inhibition was 5.55%. With `O=C(O)c1cn(-c2ccc(N3CCCC3)c(F)c2)c2c(F)c(F)c(F)cc2c1=O` the figure was -7.01%; with `O=C(Nc1cccnc1)C1CC(c2ccccc2O)=NO1` (centres undefined), -2.59%; with `CCNc1nc(NCC)nc(OCCOC(=O)c2ccccc2)n1`, -3.56%.

Consider `COc1cc(CNCCN2CCOCC2)ccc1OCc1ccccc1Cl`, for which the inhibition was 8.72%. With `COc1cccc(C2c3[nH]c4ccccc4c3C[C@H]3C(=O)N(c4ccccc4C(=O)N4CCC(C(=O)O)CC4)C(=O)N23)c1` (some centres undefined) the figure was -4.46%; with `O=C(c1cccc(F)c1)N1CCN(C(=O)c2cc3nc(-c4ccco4)cc(C(F)(F)F)n3n2)CC1`, -3.4%.

For `COc1cc(NC(=O)Cc2ccc(F)cc2)cc(OC)c1OC`, the inhibition is -5.66%. The result for `CCOC(=O)Cc1csc(NC(NC(=O)CC)(C(F)(F)F)C(F)(F)F)n1` reads 0.93%; that for `CC1CCCCC1NC(=O)COC(=O)COc1ccccc1Cl` (centres undefined), -4.09%; that for `O=C(CCS(=O)(=O)c1cccc2nonc12)N1CCCc2ccccc21`, 4.05%. With `CCOc1ccc(C(=O)Nc2nc(C)c(C(=O)OC)s2)cc1` the figure was -11%; with `Cc1ccc(S(=O)(=O)N2CN3CCN(C3)C2)cc1`, 13.8%. For `CCOc1ccc(S(=O)(=O)N2CN3CCN(C3)C2)cc1`, the inhibition is -2.97%.

Source of the values: PubChem BioAssay AID1850 (Southern Research Specialized Biocontainment Screening …, 2009).
